Data reported in the supplement of paper PMC10646978.
± gives the standard deviation.

Experiments:
Details in all cases: modulator concentration 10 µM
[1] = test system: RAW-Dual (murine macrophage reporter line); assay: NF-kB reporter (SEAP) activity fold change vs agonist alone; higher = enhanced NF-kB activity
How it was run: (§1)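 Overnight stimulation with a PRR agonist followed pre-incubation for 1 hour at 37 °C with compound at 10 μM final. This was done in RAW-Dual murine macrophage reporter cells seeded at 50 000 per well in 384-well plates. NF-κB (SEAP, QUANTI-Blue absorbance at 620 nm) and IRF (Lucia luciferase, QUANTI-Luc luminescence) were read from the supernatant. Each reporter's fold change relative to the mean agonist-only control on the same plate was averaged over replicate plates.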

[2] = test system: RAW-Dual (murine macrophage reporter line); assay: IRF reporter (Lucia luciferase) activity fold change vs agonist alone; higher = enhanced IRF activity
How it was run: as §1

[3] = test system: RAW-Dual (murine macrophage reporter line); assay: viability score (confluency relative to resting cells, overnight) (fraction); higher = more viable, active = viable (0.7 or more)
How it was run: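 A compound met the cutoff when both of two confluency masks exceeded 70% of resting cells. Those masks were made with IncuCyte software from IncuCyte images of RAW-Dual macrophages treated overnight at 10 μM final. This is the basis of the viability score, which is confluency relative to resting cells.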

[4] = agonist: CpG ODN 1826 0.5 ug/mL

Row | Compound | NF-kB reporter [1, 4] | NF-kB reporter ([1]; agonist: LPS 0.1 ug/mL) | NF-kB reporter ([1]; agonist: MPLA […]) | IRF reporter ([2]; agonist: 3'3'-cGAMP 10 ug/mL) | IRF reporter ([2]; agonist: LPS 0.1 ug/mL) | IRF reporter ([2]; agonist: MPLA […]) | viability score [3]
1 | CC(C)COc1ccc(CNC(=O)N(Cc2ccc(F)cc2)C2CCN(C)CC2)cc1.CC(C)COc1ccc(CNC(=O)N(Cc2ccc(F)cc2)C2CCN(C)CC2)cc1.O=C(O)[C@H](O)[C@@H](O)C(=O)O | 0.136 ± 0.016 | 0.384 ± 0.16 | 0.129 ± 0.012 | 0.0542 ± 0.025 | 0.528 ± 0.31 | 0.03 ± 0.0028 | 0.0597 (inactive)
2 | Nc1nc(NC2CC2)c2ncn([C@H]3C=C[C@@H](CO)C3)c2n1 [Prestw-1512] | 1.12 ± 0.18 | 1.18 ± 0.11 | 1.02 ± 0.087 | 0.935 ± 0.031 | 1.01 ± 0.21 | 1.12 ± 0.19 | 0.974 (active)
3 | Cc1ccc(COc2ccc3c(C)c(C)c(=O)oc3c2C)cc1 | 0.785 ± 0.067 | 0.84 ± 0.043 | 1 ± 0.098 | 0.761 ± 0.041 | 1.32 ± 0.1 | 1.53 ± 0.13 | 0.984 (active)
4 | CS(=O)(=O)O.O=C(NC1CCN(CCCCC2(C(=O)NCC(F)(F)F)c3ccccc3-c3ccccc32)CC1)c1ccccc1-c1ccc(C(F)(F)F)cc1 | 0.0785 ± 0.0033 | 0.0479 ± 0.004 | 0.118 ± 0.0076 | 0.0799 ± 0.0056 | 0.0322 ± 0.0052 | 0.0401 ± 0.0064 | 0.258 (inactive)
5 | N#Cc1c(NC(NC(=O)c2cccs2)C(Cl)(Cl)Cl)sc2c1CCCC2 (stereo unspecified) | 0.669 ± 0.038 | 1.13 ± 0.076 | 0.878 ± 0.1 | 0.66 ± 0.022 | 0.694 ± 0.086 | 0.69 ± 0.073 | 0.986 (active)
6 | C#CCN(C)Cc1ccccc1.Cl | 0.99 ± 0.11 | 0.895 ± 0.059 | 0.98 ± 0.021 | 0.967 ± 0.075 | 1.01 ± 0.11 | 0.833 ± 0.2 | 0.999 (active)
7 | O=C(CN(CCc1ccccc1)S(=O)(=O)c1ccc(Cl)cc1)NCc1ccncc1 | 1.03 ± 0.19 | 0.976 ± 0.076 | 0.941 ± 0.12 | 0.954 ± 0.025 | 1.17 ± 0.11 | 1.16 ± 0.26 | 1.01 (active)
8 | O=Cc1c[nH]c2ccccc12 | 0.913 ± 0.2 | 1.5 ± 0.14 | 1.4 ± 0.23 | 0.982 ± 0.04 | 1.25 ± 0.26 | 1.54 ± 0.16 | 0.985 (active)
9 | Clc1nc(N2CCOCC2)nc(N(c2ccccc2)c2ccccc2)n1 | 0.889 ± 0.077 | 0.908 ± 0.086 | 1.08 ± 0.12 | 1.02 ± 0.049 | 1.41 ± 0.22 | 1.53 ± 0.42 | 1.03 (active)
10 | CC(Cc1ccc(O)c(O)c1)(NN)C(=O)O (stereo unspecified) | 0.957 ± 0.083 | 0.979 ± 0.076 | 0.877 ± 0.083 | 0.952 ± 0.03 | 1.24 ± 0.15 | 1.38 ± 0.18 | 1 (active)
11 | CCOc1ccc(-c2cccc(NC(=O)c3c(F)cccc3F)c2)nn1 | 0.969 ± 0.043 | 1.06 ± 0.088 | 1.13 ± 0.061 | 0.861 ± 0.053 | 1.11 ± 0.21 | 1.23 ± 0.46 | 0.982 (active)
12 | CCN(CC)c1ccc(C=NNC(=O)c2ccccc2I)c(O)c1 | 1.35 ± 0.13 | 0.997 ± 0.069 | 1.26 ± 0.076 | 0.436 ± 0.036 | 1.08 ± 0.11 | 1.09 ± 0.13 | 0.926 (active)
13 | CCc1ccc(CCOc2ccc(CC3SC(=O)NC3=O)cc2)nc1.Cl (stereo unspecified) | 1.34 ± 0.27 | 1.04 ± 0.12 | 0.983 ± 0.062 | 0.736 ± 0.028 | 1.22 ± 0.18 | 1.19 ± 0.097 | 0.997 (active)
14 | CC(C)(C)C1CCC(OC(=O)CCC(=O)O)CC1 (stereo unspecified) | 0.999 ± 0.16 | 0.931 ± 0.073 | 0.903 ± 0.087 | 1.07 ± 0.049 | 1.32 ± 0.21 | 1.32 ± 0.24 | 0.997 (active)
15 | COC(=O)COc1ccc2oc(=O)cc(-c3cc4cccc(OC)c4o3)c2c1 | 0.858 ± 0.065 | 1.06 ± 0.12 | 1.05 ± 0.025 | 0.928 ± 0.052 | 0.872 ± 0.084 | 1.04 ± 0.086 | 0.992 (active)
16 | CCN(CC)C(=O)C(=Cc1ccc(Br)cc1)NC(=O)c1ccccc1OC | 1.06 ± 0.084 | 1.09 ± 0.11 | 1.09 ± 0.075 | 1.14 ± 0.028 | 1.61 ± 0.25 | 1.28 ± 0.12 | 1.01 (active)
17 | O=C(Oc1ccc2oc(=O)sc2c1)c1ccccc1 | 0.969 ± 0.2 | 0.917 ± 0.091 | 0.862 ± 0.1 | 0.325 ± 0.017 | 1.26 ± 0.13 | 1.36 ± 0.22 | 0.632 (inactive)
18 | CC(=O)c1cc(Cl)ccc1OC(=O)c1ccccc1Cl | 0.767 ± 0.07 | 0.803 ± 0.051 | 0.757 ± 0.062 | 0.543 ± 0.025 | 1.63 ± 0.12 | 1.8 ± 0.24 | 0.987 (active)
